# Reference: the supplement of paper PMC11417369
# In all, about 25,000 sequences were measured (“ln(normalized median fluorescence intensity)”: median about 9.7, highest 2% from about 11 on). Only a selection was taken, and the highest values are over-represented in it overall.
# Test system: PfAP2-HC AP2 domain (GST-tagged)
# Experiment: gcPBM binding intensity (ln(normalized median fluorescence intensity)); higher = stronger DNA binding
# In short: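 Binding intensity is defined as the maximum Masliner-normalised natural-log median intensity across replicate spots for either probe orientation. It was measured on an Agilent 4 × 180k array of primer-extended double-stranded 36-bp intergenic genomic probes and negative controls, to which GST-tagged P. falciparum DNA-binding domains made in E. coli were applied for 1 h in 1× PBS with 1% milk, 0.2 mg/ml BSA, 0.5% salmon testes DNA and 0.03% Triton X-100. Detection was by Alexa488 anti-GST antibody and scanning at 488 nm.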
row,Sequence,gcPBM binding intensity (ln)
1,TATTTCATCTTTTAAGAAGGTACCCATATGTCATAT [GTGCAC_negctrl_site403],9.57
2,AATATAAACAAACACACACACATATATATATATATT [CACACA_site5592],10.3
3,AATCCTTACAGACACACACACACGAATAAATAAAAA [CACACA_site480],10.6
4,TATAGATACCTATACACACACACACGGACATATATA [CACACA_site7585],10.8
5,AATGTACCCACACCCACACACAAACAAATATATATA [CACACA_site2751],10.2
6,ATAATACCCAAGCACACACACACACCGATATATATA [CACACA_site8344],11.3
7,AATAATAAATCAAACTGTACATATATTTTCAATCTA [XGTACX_site3344],9.61
8,TAGATACAGAAACACACACACACATACATATATACA [CACACA_site3437],10.6
9,AATAAGTATACACATACACACACACCCAAAAAAAAA [CACACA_site8034],11
10,TAATTTTTTAGACACACACACATATAAATATAAATA [CACACA_site6195],10.8
11,TGGTAATACCCATACACACACACATACCCATATATA [CACACA_site5509],10.3
12,ATATTGACAGGAAAAATTTTCTTTGAATCTTTAAAA [CACACA_negctrl_site1191],9.29
13,ATATATATTTATATATGTACATATTTTTGTGTATTT [XGTACX_site1183],9.93
14,TATACAATATAAAATACACACGCACCCAAAAAAAAA [CACACA_site9174],10.3
15,AAATTTGGCAAACACACACACACACCCACAGAGACA [CACACA_site4490],11.3
16,ACGTACTGCCCTAAAGTGCATATATAATATAAACGA [GTGCAC_site9911],9.52
17,AAAAAAAAAAAAAAAACACACATATCTGTATTTATA [CACACA_site5760],9.75
18,AAAAAAAACGGACACACACACATACCCATACATACA [CACACA_site5574],10.5
19,AAACCAAGGCACAATAATTAAATAAATAAAATCATG [GTGCAC_negctrl_site574],9.58
20,AAAAGAAAATAAGAAACACACAAAAATATATAAAAA [CACACA_site3697],9.99

row,Sequence,gcPBM binding intensity (ln)
1,ATAAATAATATAAATACACACTAAAAAAAATATATA [CACACA_site4456],9.88
2,ATAAACAATTAACAAACATGCAAATTTTAAATGTGT [TGCATGCA_site919],9.68
3,TGCATATGCATTATTTGTACATATGTAGATAATTAT [XGTACX_site6930],9.63
4,TAAATAAAAAAACACACACACATATATATATATATA [CACACA_site2269],11.4
5,TACGTAGCCACACTAACACACACAAATATGCACAAT [CACACA_site8942],10.9
6,AAAAAAAACAGACACACACACATAAATATATATAAA [CACACA_site148],10.4
7,AACAAATACGAACACACACACACACTAAAAAAAAAA [CACACA_site6386],10.8
8,TTTGTAAGTCTTTGTTGTACTCAATAGAATGAAGAA [XGTACX_site8930],9.45
9,ATAGTAAACGAAATAAAAAGATTAGCATAATATCCT [CACACA_negctrl_site1730],9.79
10,TTTCTAAGAAAAAAAAAAAAAAAAAAAAAGATACAA [GTGCAC_negctrl_site525],9.24
11,ATACATATTCTTATTTGTACTTATTATAAAATGGTC [XGTACX_site6584],9.56
12,TATTTATTTATATAAACACACATAAATATAAATATA [CACACA_site6653],9.45
13,AATTGTAAATTGGGCACTTATAAAAATGAACAAATA [CACACA_negctrl_site1583],9.71
14,CATAAAAATTGAAGCACACACACAAAAGAAATACAA [CACACA_site1112],10.7
15,ATATTTATGTAATGTTTGATTTTTTTTTTATGTGTG [CACACA_negctrl_site1422],9.88
16,AATATAAAAATGTTTACACACACACCCAAATATATT [CACACA_site2511],10.2
17,AAAAAAATTAGACACACACACACATATAAATATGTA [CACACA_site6618],10.8
18,TAAATCCGTTTGATGGGTACATACATACATACATAT [XGTACX_site8889],9.73
19,CACGCATACAGACACACACACACACCCATATATATA [CACACA_site636],10.6
20,GTAATGAAACATTGCACACATATAATAATATAATAT [CACACA_site1422],9.84

row,Sequence,gcPBM binding intensity (ln)
1,TCATAGTAGAAACACACACACACACCCATATATATA [CACACA_site1737],11.3
2,TAAATAAATTTATACACACACACACGGATATAAATA [CACACA_site6532],10.6
3,AAAAAAAAAAAACACACACACAAATACAAATACATA [CACACA_site415],11.5
4,TATCCATATTTGTTCACACACACACCGATTTATATA [CACACA_site5888],10.2
5,CTAAAATACGGACACACACACACATATATATATATA [CACACA_site6138],11.4
6,TATATTAATAGACACACACACATATTTATATTTATA [CACACA_site6859],11.1
7,ATGGATTATACGTGCACACATATATACAAATAAATA [CACACA_site640],9.81
8,AAAAAAAAAAAACACACACACACAAATACATACACA [CACACA_site706],10.7
9,ATGTAACACATATTTGGTACAGATAGATAAAAGTAT [XGTACX_site8291],9.87
10,AAGCATACATCAAGCACACACACACCCACAGAGACA [CACACA_site4362],10.5
11,TATCTCATAGTATACACACACACACGCGCACATATA [CACACA_site6917],10.5
12,ATTAGGATATATTAAAGTACTAATATAATACATTTT [XGTACX_site7386],9.55
13,AGCAACCCCCTAGCTACACACATATAGATATAAATA [CACACA_site6577],10.6
14,AATATTGTTCACAAGGTGCTTTTTATTCATACTAAT,9.8
15,TATACACATAGACACACACACATACACGCACATACA [CACACA_site6908],10.7
16,AGAGATATAAGAAAAGCACACACACCCAAAAAAAAA [CACACA_site8917],10.5
17,GATTATTTTATAAGTACACACATTTATCTATAATAA [CACACA_site7256],9.69
18,TGTATGTTTATTTATCGTACATATATATATATATAT [XGTACX_site7315],10.1
19,ATAAAGAAAAATAGAAGTACATATATGCATGTTAAT [XGTACX_site4480],9.86
